Shown are actives, neighbours in structure and some others; about 3.5% of the full set was active somewhere.
mHTT-CaM PPI inh = inhibitors of human mutant huntingtin-calmodulin interaction | AlphaScreen His-mHTT/GST-CaM binding, luminescence | inhibition, % at 15 µM | 3.6% of 190,000 active | AID 1671202;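 further: 0% = both proteins with DMSO and 100% = one protein alone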
Target sequence (P42858 whole entry, looked up, stated change not applied): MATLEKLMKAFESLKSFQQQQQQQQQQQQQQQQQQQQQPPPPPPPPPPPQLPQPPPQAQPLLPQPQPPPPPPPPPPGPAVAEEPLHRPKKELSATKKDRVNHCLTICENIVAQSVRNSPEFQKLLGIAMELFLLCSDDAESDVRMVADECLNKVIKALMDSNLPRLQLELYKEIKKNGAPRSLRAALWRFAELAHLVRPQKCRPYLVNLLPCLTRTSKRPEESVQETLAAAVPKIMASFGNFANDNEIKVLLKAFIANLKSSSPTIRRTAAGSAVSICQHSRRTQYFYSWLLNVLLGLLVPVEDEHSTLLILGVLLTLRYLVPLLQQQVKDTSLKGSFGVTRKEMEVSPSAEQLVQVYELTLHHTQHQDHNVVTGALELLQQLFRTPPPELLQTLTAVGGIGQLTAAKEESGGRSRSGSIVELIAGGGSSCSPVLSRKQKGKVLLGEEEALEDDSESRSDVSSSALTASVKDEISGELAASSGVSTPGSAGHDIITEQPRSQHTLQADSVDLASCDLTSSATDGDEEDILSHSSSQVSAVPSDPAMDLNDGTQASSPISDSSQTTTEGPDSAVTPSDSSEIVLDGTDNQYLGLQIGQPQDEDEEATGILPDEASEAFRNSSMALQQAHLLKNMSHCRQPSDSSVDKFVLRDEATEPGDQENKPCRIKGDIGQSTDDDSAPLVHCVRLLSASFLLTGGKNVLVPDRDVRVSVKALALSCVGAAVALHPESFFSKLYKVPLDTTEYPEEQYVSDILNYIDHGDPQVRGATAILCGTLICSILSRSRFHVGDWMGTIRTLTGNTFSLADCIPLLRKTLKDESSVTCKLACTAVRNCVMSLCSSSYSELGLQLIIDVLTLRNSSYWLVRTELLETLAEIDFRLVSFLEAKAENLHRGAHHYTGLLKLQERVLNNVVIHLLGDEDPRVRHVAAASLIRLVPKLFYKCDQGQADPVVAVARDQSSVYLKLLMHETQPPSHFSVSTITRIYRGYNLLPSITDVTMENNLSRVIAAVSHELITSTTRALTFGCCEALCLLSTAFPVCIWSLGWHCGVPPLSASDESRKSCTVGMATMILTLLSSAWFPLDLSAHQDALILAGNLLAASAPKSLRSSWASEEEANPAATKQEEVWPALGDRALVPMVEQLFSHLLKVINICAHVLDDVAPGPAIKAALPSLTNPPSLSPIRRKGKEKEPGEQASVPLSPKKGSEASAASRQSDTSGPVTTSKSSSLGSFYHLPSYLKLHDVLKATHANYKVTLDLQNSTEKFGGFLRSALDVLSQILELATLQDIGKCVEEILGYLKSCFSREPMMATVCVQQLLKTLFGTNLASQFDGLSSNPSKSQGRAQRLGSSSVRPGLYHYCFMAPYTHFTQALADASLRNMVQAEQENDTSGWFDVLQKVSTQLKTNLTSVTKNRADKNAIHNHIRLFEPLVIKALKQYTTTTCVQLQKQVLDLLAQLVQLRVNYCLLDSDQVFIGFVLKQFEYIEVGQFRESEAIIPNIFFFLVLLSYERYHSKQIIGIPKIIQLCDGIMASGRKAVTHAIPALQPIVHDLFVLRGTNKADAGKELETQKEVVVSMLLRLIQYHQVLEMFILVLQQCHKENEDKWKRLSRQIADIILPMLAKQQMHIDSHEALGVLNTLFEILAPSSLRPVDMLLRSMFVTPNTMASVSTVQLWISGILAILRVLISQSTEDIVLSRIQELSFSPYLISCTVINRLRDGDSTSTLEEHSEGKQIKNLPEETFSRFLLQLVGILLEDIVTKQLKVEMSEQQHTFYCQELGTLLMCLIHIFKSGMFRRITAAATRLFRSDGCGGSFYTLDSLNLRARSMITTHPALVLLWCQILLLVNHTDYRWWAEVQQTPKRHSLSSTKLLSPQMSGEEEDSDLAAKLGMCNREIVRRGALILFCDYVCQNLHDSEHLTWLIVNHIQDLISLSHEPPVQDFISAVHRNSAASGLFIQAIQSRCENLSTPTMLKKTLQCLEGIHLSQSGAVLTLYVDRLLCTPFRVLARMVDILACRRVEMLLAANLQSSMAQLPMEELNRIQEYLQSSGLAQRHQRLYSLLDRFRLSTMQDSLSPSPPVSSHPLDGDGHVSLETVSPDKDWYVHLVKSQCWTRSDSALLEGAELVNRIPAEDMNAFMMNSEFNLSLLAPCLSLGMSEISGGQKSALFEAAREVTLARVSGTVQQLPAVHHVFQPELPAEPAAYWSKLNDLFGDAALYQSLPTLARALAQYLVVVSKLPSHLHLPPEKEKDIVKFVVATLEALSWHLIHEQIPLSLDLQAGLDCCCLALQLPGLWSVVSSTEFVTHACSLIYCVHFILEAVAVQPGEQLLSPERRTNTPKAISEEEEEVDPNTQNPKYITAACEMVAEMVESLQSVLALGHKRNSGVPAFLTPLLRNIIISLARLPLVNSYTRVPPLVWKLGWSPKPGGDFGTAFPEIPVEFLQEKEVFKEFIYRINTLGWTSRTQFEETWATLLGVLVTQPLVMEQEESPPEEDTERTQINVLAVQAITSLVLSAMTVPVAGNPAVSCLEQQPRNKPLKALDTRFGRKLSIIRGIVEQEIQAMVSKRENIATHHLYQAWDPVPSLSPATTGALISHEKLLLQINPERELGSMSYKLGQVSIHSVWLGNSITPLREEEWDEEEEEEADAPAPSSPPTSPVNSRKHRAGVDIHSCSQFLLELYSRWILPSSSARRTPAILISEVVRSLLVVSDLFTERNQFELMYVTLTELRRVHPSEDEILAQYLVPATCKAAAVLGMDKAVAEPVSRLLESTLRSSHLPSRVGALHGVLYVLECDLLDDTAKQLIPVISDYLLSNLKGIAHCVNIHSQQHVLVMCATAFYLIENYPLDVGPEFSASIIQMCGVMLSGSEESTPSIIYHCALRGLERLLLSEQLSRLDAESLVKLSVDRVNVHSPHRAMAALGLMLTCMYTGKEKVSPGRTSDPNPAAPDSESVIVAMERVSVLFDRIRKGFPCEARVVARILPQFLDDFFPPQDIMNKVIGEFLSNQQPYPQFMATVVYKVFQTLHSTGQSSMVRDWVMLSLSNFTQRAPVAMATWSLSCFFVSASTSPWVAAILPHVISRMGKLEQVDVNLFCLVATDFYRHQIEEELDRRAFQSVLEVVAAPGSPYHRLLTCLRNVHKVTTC
Pf apPOL block = Pf-apPOL DNA polymerase inhibition; Recombinant Pf-apPOL, molecular beacon fluorescence, 1.5 h; inhibition, % at 10 µM; 0.25% of 210,000 active; AID 1794808
An asterisk follows results filed as active; i = inactive; . = no result shown; ! = not confirmed by another sample. No stated cut-off is given here; in the data, active means inhibition above about 50%; inactive means the rest.

SMILES	mHTT-CaM PPI inh	Pf apPOL block
O=C(c1ccccc1)N1CCCC(c2ccnc(-c3ccccc3)n2)C1 (stereo unspecified)	31	-3
O=[N+]([O-])c1ccccc1OCC(O)CN1CCN(c2cccc(Cl)c2)CC1 (stereo unspecified)	23	-13
Oc1ccc2ccccc2c1C1Nc2cccc3cccc(c23)N1	89*	.
O=C(CN1CCC2(CC1)N=C(c1cccc(Cl)c1)C(=O)N2)Nc1cccc(Cl)c1	46	-2
COc1cc2c(cc1OC)C(c1ccc(Cl)cc1)OC1=C2C(=O)c2ccccc21 (stereo unspecified)	68*!	-1
O=c1[nH]c(-c2ccc3c(c2)OCO3)cn1-c1ccccc1	7	0
Cc1ccc(NC(=O)CN(C)S(=O)(=O)c2ccc3[nH]c4c(c3c2)CCCC4)c(Cl)c1	43	-5
Fc1ccc(C2CC(c3ccccc3OC(F)F)n3ncnc3N2)cc1 (stereo unspecified)	16	-3
COc1cc(OC)c2c(-c3ccccc3)cc(=O)oc2c1C(CC(=O)N1CCCC1)c1ccc(N(C)C)cc1 (stereo unspecified)	90*	-9
COc1ccc(NC(=O)C2CCN(c3cncnc3N3CCCC3)CC2)c(C)c1	12	0
Cc1ccc2oc(-c3ccc(Cl)c(NC(=O)c4cccnc4)c3)nc2c1	-1	-2
CC(=O)COc1ccc2c(c1)OC(=CC1=Cc3ccccc3OC1)C2=O	-2	-2
O=[N+]([O-])c1cccc2c1NC(c1ccccc1F)C1CC=CC21 (stereo unspecified)	75*	-2
Cc1ccc(-c2[nH]nc3c2C(c2cn[nH]c2-c2ccc(F)cc2)C(C#N)=C(N)O3)cc1 (stereo unspecified)	32	-3
CN(C)c1ccc(/C=C2\N=C(c3ccc(Cl)cc3Cl)OC2=O)cc1	-5	-2
N#CC1=C(S)NC(O)(c2ccccc2)C([n+]2ccccc2)C1c1ccccc1F (stereo unspecified)	56*	-1
O=C(O)/C=C/c1cccc(N=Cc2ccc(N3CCOCC3)cc2)c1	-6	2
COc1cc(OC)c(OC)cc1/C=C1/CCC/C(=C\c2cc(OC)c(OC)cc2OC)C1=O	64*	-1
Cn1c(C2CCN(S(=O)(=O)c3ccc(F)c(Cl)c3)CC2)cc(=O)n2nccc12	14	-1
COc1ccc(C2C(C(=O)Nc3ccc(Cl)cc3)=C(C)Nc3ncnn32)cc1Br (stereo unspecified)	40	2
O=C1[C@H]2CCC=C[C@H]2[C@H](c2cccc(Br)c2)N1Cc1ccccc1	66*	1
COc1ccccc1-c1cc(C(F)(F)F)nc(S(=O)(=O)CCCC(=O)O)n1	1	-3
COc1ccc(C(=O)Nc2ccc(N3CCOCC3)cc2)cc1	5	-3
CC(=O)N1CCC2(CC1)N=C(c1ccccc1O)CC(c1ccc(C)cc1C)N2 (stereo unspecified)	58*	-5
COc1cccc2c1OC(c1cccc(Cl)c1)N1N=C(c3ccco3)CC21 (stereo unspecified)	12	-28
SMILES	mHTT-CaM PPI inh	Pf apPOL block
O=C(CCCOc1ccccc1)N1CCN(Cc2ccccc2)CC1	8	-1
COc1ccc(NC(=O)C2CCC(C)(C(=O)O)C2(C)C)cc1 (stereo unspecified)	-7	-7
C[C@H](c1ccccc1)N1C[C@H](COCc2ccccc2)Oc2cc(N3CC[C@H](O)C3)ccc2S1(=O)=O	72*	-4
COc1nn(-c2nc(-c3ccccc3)cc(C(F)(F)F)n2)cc1[N+](=O)[O-]	0	-5
O=S(=O)(c1ccccc1)c1nc(C(c2ccccc2)c2ccccc2)oc1N1CCOCC1	26	2
COc1cc(C2C(C#N)=C(N)Oc3n[nH]c(-c4ccc(Cl)c(Cl)c4)c32)ccc1O (stereo unspecified)	99*	-1
CCOc1ccc(N=c2scc(-c3ccccc3)n2CCO)cc1	35	-3
CCOC(=O)c1cccc(NC(=O)N2CC(CC)Oc3ccccc32)c1 (stereo unspecified)	-19	-3
Cn1cnnc1SCC(=O)Nc1ccccc1	1	-3
CCCc1cc(C2CCCN2Cc2cc(Cl)ccc2O)no1 (stereo unspecified)	-14	0
CCN(CC)CCNCC1CCOC(C)(C)C1 (stereo unspecified)	1	0
C=C[C@@H]1c2cc(C)ccc2N(S(=O)(=O)c2ccc(C)cc2)[C@H](c2ccc(C(C)(F)F)cc2)C1(C#N)C#N	90*	-6
COCCC1CCN(C(=O)CN(C)C(=O)c2cccnc2)CC1	2	2
Cc1cc(C(F)(F)F)n2nc(-c3ccccc3)cc2n1	15	4
CC(C)Sc1nc2c(c(=O)n1-c1ccc(Br)cc1)SCC2	-5	-12
CCCNC(=O)c1ccc(C(=O)NCCC)cc1	-7	4
O=C1CC(c2noc(-c3cccc(F)c3)n2)CN1c1ccccc1 (stereo unspecified)	-12	3
CC(C)N1C(=O)C(C)(C(=O)NCc2ccccc2)Oc2cccnc21 (stereo unspecified)	-5	-3
O=C(CN1CCN(Cc2ccccc2)CC1)N1CCCc2c1c(=O)oc1ccc(O)cc21	57*	3
CCOc1ccccc1C(=O)N1CCC2(CC1)NC(=O)c1cc(C)ccc1N2CC	20	1
COc1ccc(N2COc3ccc4c(c3C2)OC(=Cc2ccc(OC)c(OC)c2OC)C4=O)cc1	81*	-9
COc1ccc(C(=O)Nc2cccc(C)n2)c(OC)c1OC	-8	0
CCCCNC(=O)CN1C(=O)/C(=C/c2ccccc2C)Sc2ccccc21	-4	-5
CCCNC(=O)CC1CCN(S(=O)(=O)c2cccs2)CC1	-10	-5
CCN1c2cc(C)ccc2-n2cccc2C12CCN(C(=O)NC1CCCC1)CC2	72*	-6
SMILES	mHTT-CaM PPI inh	Pf apPOL block
COc1ccc(-c2n[nH]c(C)c2NC(=O)CC(C)(C)C)cc1	20	-4
Cc1ccc(C(=O)N2CCc3c(c(-c4nc(C5CC5)no4)nn3C)C2)c(C)c1	-2	-2
Cc1ccc2nc3c(N)c(Cl)cc4c3c(c2c1)-c1ccccc1C4=O	61*	-3
O=C(Cc1ccccc1F)Nc1cc(-c2ccccn2)no1	-5	-3
Cc1ccccc1/C=C1\Sc2ccccc2N(CC(=O)NCCc2ccccc2)C1=O	15	2
Cc1ccc(S(=O)(=O)N=C(Nc2nc(C)cc(C)n2)Nc2cccc(C)c2C)cc1	-5	5
COc1ccc(-c2nc3ccccn3c2NC(=O)c2ccc(Cl)c([N+](=O)[O-])c2)cc1	49	3
COc1ccc(CN2CCN(C/C=C/c3ccccc3)CC2)cc1	9	6
Cn1nc(-c2nc(-c3ccccc3)no2)c2c1CCN(S(=O)(=O)c1ccccc1F)C2	-2	-4
O=[N+]([O-])/C=C/c1ccc(-c2ccc(Cl)cc2)o1	84*	4
Cc1ccc(N=Cc2cc3ccccc3[nH]c2=O)cc1	57*	-1
CC1CCN(CCCNC(=O)C2CCN(S(=O)(=O)N3CCC4(CC3)OCCO4)CC2)CC1	-11	-12
Cc1ccc(-c2cn3c(CC(=O)NCc4cccs4)csc3n2)cc1	52*	-21
CCCC1(C)N=C(c2ccc3c(c2)OCO3)CC(c2ccccc2O)N1 (stereo unspecified)	84*	-8
COC(=O)c1ccc(N2C(c3cccc(OC)c3)=Cc3ccc(F)cc3C2c2c(C)[nH]c3ccccc23)cc1 (stereo unspecified)	2	1
O=C1CSC(c2ccc3c(c2)OCO3)N1c1ccc(Oc2ccccc2)cc1 (stereo unspecified)	100*	-1
O=S(=O)(Nc1nccs1)c1ccc(N=Cc2ccccc2O)cc1	10	6
COc1ccc2nc(N3CCCC(C(=O)NCCC4=CCCCC4)C3)[nH]c2c1 (stereo unspecified)	15	-7
COc1cccc2c1NC(c1cccc(Br)c1)C1CC=CC21 (stereo unspecified)	53*	-11
O=[N+]([O-])c1ccc(Sc2nccc(-c3cccnc3)n2)c([N+](=O)[O-])c1	.	4
Cc1cccc(CC(=O)N2CCc3c(nc4cc(-c5ccccc5)[nH]n4c3=O)C2)c1	74*	-6
CCCC(=O)NC(c1ccc(C)cc1)c1cc(Cl)c2cccnc2c1O (stereo unspecified)	29	-1
Cn1nc([N+](=O)[O-])nc1Sc1cccc2cccnc12	66*	-18
